Test results from PubChem BioAssay (Tox21).
Results filed as inconclusive are left out. Where a call stands in place of a potency, no number is given. Activity calls are given as the source filed them. Calls follow the shape of the dose curve; as a rule, active = well fitted activation curve with a large enough effect in the repeat runs; inconclusive = weak or mixed curves; inactive = flat fitted curve, though single readings scatter.

Assay: A CellTox Green Cytotoxicity Assay to monitor cytotoxicity in HEK293 cells - 24 hour (AID 1224875); also: nearly all actives have a fitted effect of over 45% in size
Settings: CellTox Green fluorescence; series mostly up to 76.8 µM; activity change: at the top concentration
Text: National Center for Advancing Translational Sciences [NCATS]
NIH Chemical Genomics Center [NCGC]
U.S. Environmental Protection Agency [EPA]
National Institutes of Environmental Health Sciences [NIEHS]
National Toxicology Program [NTP]
Cell-based models are critical for drug discovery. Determining the natural cytotoxic effects resulting from test compounds is an essential research activity. A CellTox Green Cytotoxicity Assay to monitor cytotoxicity in real time of continues cell culture during 40 hours of the compound treatment was used to screen Tox21 10K library compounds in Hek293 cells. CellTox Green Cytotoxicity Assay is a nonlytic, homogeneous, biofluorescent method to measure cytotoxicity in cell culture after experimental manipulation. The assay system uses a proprietary asymmetric cyanine dye that is excluded from viable cells but preferentially stains the dead cell's DNA. […] Viable cells produce no appreciable increases in fluorescence. Therefore, the fluorescence signal produced by the binding interaction with dead cell DNA is proportional to cytotoxicity.
The mixture of Hek293 cell suspension and reagents were dispensed at 600cells/6 ul/well in 1536-well tissue culture treated black solid bottom plates using a Multidrop dispenser. After the assay plates were incubated at a 37 C/5% CO2 incubator for 5 hours, 23 nL of compounds dissolved in DMSO, positive and negative controls was transferred to the assay plate by a pintool work station. The plates were incubated at 37 C for 40 hours. The fluorescence intensity were measured at 0h, 8h, 16h, 24h, 32h and 40h time points using ViewLux plate reader during compound treatment.

| Structure (SMILES) | Potency | activity change |
| --- | --- | --- |
| FC(F)(F)c1ccc(Cl)cc1 | inactive |  |
| Cc1cccc(C)c1N | inactive |  |
| CCSC(=O)N1CCCCCC1 | inactive |  |
| O=C(O)COc1ccccc1 | inactive |  |
| O=[N+]([O-])c1ccc(Cl)c(Cl)c1 | inactive |  |
| Cc1cc(O)ccc1Cl | inactive |  |
| Cc1ccccc1N | inactive |  |
| CCCOC(=O)c1ccccc1C(=O)OCCC | inactive |  |
| Nc1nc(N)nc(NC2CC2)n1 | inactive |  |
| NNc1ccccc1 | inactive |  |
| C=CC(=O)OCC(CC)CCCC (stereo not given) | inactive |  |
| Nc1cc(Cl)cc(Cl)c1 | inactive |  |
| COc1nc(NC(C)C)nc(NC(C)C)n1 | inactive |  |
| COS(=O)(=O)OC | inactive |  |
| Cc1ccc(O)c(C)c1 | inactive |  |
| C[C@H]1C(=O)O[C@@H]2CCN3CC=C(COC(=O)[C@](C)(O)[C@]1(C)O)[C@H]23 | inactive |  |
| O=C(O)Cc1ccccc1 | inactive |  |
| Cc1cccc(N)c1C | inactive |  |
| Cc1cc(Cl)ccc1OC(C)C(=O)O (stereo not given) | inactive |  |
| CNC(=O)O/N=C/C(C)(C)S(C)(=O)=O | inactive |  |

| Structure (SMILES) | Potency | activity change |
| --- | --- | --- |
| CNCC(O)c1ccc(O)cc1 (stereo not given) | inactive |  |
| O=C(O)C1C(C(=O)O)C2(Cl)C(Cl)=C(Cl)C1(Cl)C2(Cl)Cl (stereo not given) | inactive |  |
| COP(=S)(OC)Oc1ccc(SC)c(C)c1 | inactive |  |
| CNC(=O)O/N=C/C(C)(C)S(C)=O (stereo not given) | inactive |  |
| CN(C)NC(=O)CCC(=O)O | inactive |  |
| O=C(O)CCCc1ccc(N(CCCl)CCCl)cc1 | inactive |  |
| OCc1ccco1 | inactive |  |
| C=CC#N |  | -4.68% (inactive) |
| CSc1nnc(C(C)(C)C)c(=O)n1N | inactive |  |
| CC(C)CCCCCCOC(=O)c1ccccc1C(=O)OCCCCCCC(C)C | inactive |  |
| CCCCCCCCCCCCCCCCCC(=O)O | inactive |  |
| CC(=O)C1CCOC1=O (stereo not given) | inactive |  |
| ClC(Cl)c1ccccc1 | inactive |  |
| CCOC(=O)CC(SP(=O)(OC)OC)C(=O)OCC (stereo not given) | inactive |  |
| COC(C)(C)CCCC(C)C/C=C/C(C)=C/C(=O)OC(C)C (stereo not given) | inactive |  |
| CC(=O)/C=C/c1ccccc1 | inactive |  |
| Cl[C@H]1OCCO[C@@H]1Cl | inactive |  |
| C=CC(=O)OCCCCCC(C)C | inactive |  |
| O=C(O)c1cc(Oc2ccc(C(F)(F)F)cc2Cl)ccc1[N+](=O)[O-] | inactive |  |
| C=CCN=C=S | inactive |  |
